Hits are enriched below; roughly 7.9% of the tested compounds scored in any of these assays.
SW480 rerep: induces DNA re-replication in SW480 colon adenocarcinoma cells; SW480 DNA re-replication, Hoechst DNA content imaging, 48 h; Potency, µM (doses to about 46.1 µM), for inactives: at the highest dose re-replication activation, hits mostly activators; 1.8% of 340,000 active; AID 624297; also: % of control where 0% means no effect; nearly all actives have a fitted effect of over 55% in size
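First, 250 cells per well were seeded. Next, compound or vehicle (23 nL) was pinned in, plates sat 48 hr at 37 C. Finally Hoechst was added for 40 min before fluorescence scanning.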
KB-V1 MDR tox: kills drug-selected multidrug resistant KB-V1 cells; KB-V1 MDR cells viability, CellTiter-Glo, 72 h; Potency, µM (top dose mostly 46.1 µM), usual class: cytotoxic; 3.4% of 400,000 active; also: % is scaled to controls: 0 for no effect and ±100 for the full control effect; nearly all actives have a fitted effect of over 60% in size
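KB-V1, DMEM (no phenol red) + 10% FBS; cpd pin-transferred, titration series; 72 h, 37 degrees C; CellTiter-Glo, luminescence. Data normalized, curve-fit.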
HT1080-NT tox: kills 2HG-producing HT-1080-NT fibrosarcoma cells | 1.6% of 360,000 active | HT-1080-NT fibrosarcoma viability, CellTiter-Glo ATP luminescence, 48 h | AID 686970 | Potency, µM (titrated, usually from 46.1 µM), for inactives: at the highest dose activity, negative = less viability, actives largely listed as cytotoxic;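 also: NT is the 2HG producing partner of a matched IDH1 knockdown line; 0% = DMSO-treated cells and -100% = media-only wells without cells; nearly all actives have a fitted effect of over 55% in size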
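HT-1080-NT; 750 cells/well; 5% FBS RPMI; 48 h compound, 37 degrees C; CellTiter-Glo luminescence; curve fitting and curve-class assignment.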
KB-3-1 tox: kills parental KB-3-1 adenocarcinoma cells | KB-3-1 viability, CellTiter-Glo ATP luminescence, 72 h | 1.4% of 400,000 active | Potency, µM (doses to about 46.1 µM), actives largely listed as cytotoxic; also: % is scaled to controls: 0 for no effect and ±100 for the full control effect; nearly all actives have a fitted effect of over 60% in size
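Cytotoxicity in the drug-sensitive parental line KB-3-1 was scored as loss of CellTiter-Glo luminescence following 72 h incubation with compound. Values come from curve fitting of normalized concentration-response data.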
HT1080 IDH1KD tx: HT-1080 IDH1 knockdown cell toxicity (counter line); HT-1080 IDH1 knockdown viability, ATP luminescence, 48 h; AID 686971; 2% of 360,000 active; Potency, µM (doses to about 46.1 µM), for the others: at the top dose activity, negative = toxicity, actives largely listed as cytotoxic;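 also: 0% = DMSO wells and -100% = cell-free medium wells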
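Knockdown cells (IDH1KD HT-1080) received compounds 2 h after plating at 750 cells/well and were kept 48 h at 37 °C in 5% FBS RPMI. A CellTiter-Glo luminescence read gave % activity for curve fitting.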
MCF10A rereplic: DNA re-replication induction in MCF 10a cells; MCF 10A DNA re-replication, Hoechst nuclear intensity, 48 h; Potency, µM (doses to about 46.1 µM), for the others: top-dose activity, positive = re-replication, usual class: activators; 2.9% of 350,000 active; AID 624296; also: % of control where 0% means no effect; nearly all actives have a fitted effect of over 50% in size
* hit, by the source's call; i = inactive; ? = inconclusive; . = not tested or not shown; [ ] = another dose, or the depositor's remark. Calls follow the shape of the dose curve; as a rule, active = well fitted curve in the direction sought with a large enough effect; inconclusive = small, poorly fitted or top-dose-only effect, or another doubt; inactive = no such curve, though single readings can be large; an effect the other way counts as inactive or inconclusive. Potency is read from the fitted curve at half-maximal effect.

SMILES	SW480 rerep	KB-V1 MDR tox	HT1080-NT tox	KB-3-1 tox	HT1080 IDH1KD tx	MCF10A rereplic
OCC1(Cc2ccccc2)CCN(Cc2cnc(-c3cccc4ccccc34)nc2)CC1	-3%	i	-7%	i	-5%	?
C=CCC[C@H](Cc1ccc(F)cc1)C(=O)OC[C@@H](Cc1c[nH]c2ccccc12)NC(=O)[C@@H](CC=C)CC(=O)N[C@@H](CO)Cc1ccccc1	?	i	?	?	?	18µM*
C=CCN1C(=O)/C(=C2/Sc3ccc(OC)cc3N2C)SC1=Nc1ccccc1	7.3µM*	i	2%	i	-2%	?
COC(=O)Cc1c(CSc2ccccc2)oc2ccc(O)c(CN(C)C)c12	-2%	i	0%	i	5%	?
O=C(c1cccc(-c2cncc3nccn23)c1)N1CCOCC1	.	i	13%	i	10%	.
O=C(NCCN1C(=O)S/C(=C\c2ccc(F)cc2)C1=O)C1CCN(S(=O)(=O)c2cccs2)CC1	-2%	i	4%	i	15%	3%
Cc1ccc(N=C2CCCN2Cc2ccccc2)c(C#N)c1	5%	18µM*	2%	?	6%	4%
CC(=O)Nc1ccccc1OC1=N[S+](=O)([O-])c2ccccc21	.	i	.	?	.	.
CCN(CC)c1ccc2cc(S(=O)(=O)c3ccc(C)cc3)c(=O)oc2c1	3.3µM*	i	15%	i	5%	2.6µM*
Cc1ccc2nc(C)c3c(c2c1)N(c1ccc(F)cc1)CC3	-8%	?	21µM*	?	15µM*	18µM*
Cc1onc(-c2ccccc2Cl)c1C(=O)N1CCCCCC1	-8%	i	15%	i	-8%	0%
Cc1onc(-c2ccccc2)c1C(=O)NC(=S)NNC(=O)c1ccc(O)cc1O	-2%	3.3µM*	?	4.6µM*	-28%	?
CC(C)(C)c1ccc(N=C2SCC(=O)N2Cc2cccs2)cc1	?	?	?	i	?	23µM*
CNc1nc2c(c(=O)[nH]c(=O)n2C)n1CCCc1ccccc1	-1%	i	11%	i	7%	?
CC(C)[C@H](NC(=O)C1CCCC1)c1nc2ccccc2[nH]1	?	i	-6%	i	-8%	9.2µM*
Cc1ccc(NC(=O)CN2CCN(C3CCCCC3)C(=O)C2=O)cc1	.	i	.	i	.	.
Cc1cc(C)c(CN2CCC(CO)(CCOc3ccccc3)CC2)cc1C	?	i	?	i	?	?
CCOc1cc(C2C3=C(CCCC3=O)Nc3ccc4ncccc4c32)ccc1O (centres undefined)	18µM*	i	?	13µM*	?	?
Cc1ccsc1C1Nc2ccc3ncccc3c2C2=C1C(=O)CC(C)(C)C2 (centres undefined)	?	i	10µM*	i	?	?
COc1ccc(CCNc2oc(-c3cccc4ccccc34)nc2P(=O)(OC)OC)cc1OC	?	12µM*	-1%	i	0%	?
CC(=O)N1CCN(C(=O)c2cccc(NS(=O)(=O)c3ccc(Br)cc3)c2)CC1	-118%	i	2%	i	2%	-23%
O=c1oc2ccccc2cc1-c1csc(Nc2nc3c(F)cccc3s2)n1	.	?	-10%	16µM*	?	5.8µM*
CCc1ccc(NC(=O)N(CCN2CCOCC2)Cc2ccc3c(c2)CCCN3CC)cc1	0%	21µM*	-8%	i	?	18%
Cc1cccc(-c2ncc(CN3CCN(C4CCCC4)C(CCO)C3)cn2)c1 (centres undefined)	?	?	-22%	i	-19%	14%
CCSc1ccccc1C(=O)n1nnc2ccccc21	?	i	?	?	?	16µM*
